# Screening results from PubChem BioAssay.
# ABHD5 PLIN5 PPI: ABHD5-PLIN5 protein interaction inhibition; Q00G26+Q8WTS1; Split G. princeps luciferase complementation, luminescence, 4 h; inhibition, % at 4 µM; 0.78% of 360,000 active; AID 602281;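 active = inhibition above the mean inhibition across every tested compound plus 3 SD, cut at about 22% in these data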;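 also: 0% = DMSO only wells and the 100% control is not disclosed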
# Target sequence (Q00G26 whole entry, looked up): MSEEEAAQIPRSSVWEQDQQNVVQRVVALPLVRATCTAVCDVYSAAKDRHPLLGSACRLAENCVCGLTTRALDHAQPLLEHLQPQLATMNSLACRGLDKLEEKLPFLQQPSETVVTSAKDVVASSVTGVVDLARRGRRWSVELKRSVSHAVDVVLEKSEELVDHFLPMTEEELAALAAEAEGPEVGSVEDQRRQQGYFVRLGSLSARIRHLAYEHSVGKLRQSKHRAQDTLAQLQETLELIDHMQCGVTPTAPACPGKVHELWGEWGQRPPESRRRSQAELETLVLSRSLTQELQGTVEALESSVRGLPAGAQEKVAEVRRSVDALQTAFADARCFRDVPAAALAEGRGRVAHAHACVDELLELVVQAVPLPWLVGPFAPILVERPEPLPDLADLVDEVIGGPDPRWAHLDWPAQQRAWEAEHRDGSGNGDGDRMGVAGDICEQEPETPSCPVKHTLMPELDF
# Target sequence (Q8WTS1 whole entry, looked up): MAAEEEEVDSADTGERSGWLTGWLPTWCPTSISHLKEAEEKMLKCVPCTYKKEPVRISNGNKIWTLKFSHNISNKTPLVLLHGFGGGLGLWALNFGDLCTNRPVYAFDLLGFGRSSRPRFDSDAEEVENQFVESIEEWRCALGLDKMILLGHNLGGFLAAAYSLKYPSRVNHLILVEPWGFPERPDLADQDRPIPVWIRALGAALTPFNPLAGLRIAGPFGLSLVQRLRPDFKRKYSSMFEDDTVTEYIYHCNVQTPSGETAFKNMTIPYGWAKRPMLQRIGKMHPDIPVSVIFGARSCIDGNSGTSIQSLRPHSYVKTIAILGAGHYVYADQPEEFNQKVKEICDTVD
# EWS-Fli block: inhibitors of EWS/Fli oncoprotein transcriptional activity | 0.67% of 350,000 active | A673 NR0B1-luciferase reporter, viability-normalised | inhibition, % at 12.6 µM | AID 651661;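 active = mean inhibition of at least 50% after viability correction, with every replicate also passing that limit; inconclusive = mean reaches 50% but only one of two replicates passes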;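 also: firefly luciferase signal divided by Alamar Blue viability fluorescence both relative to DMSO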
# Peg3 promoter: Peg3 promoter activity inhibition | inhibition, % at 20 µM | HeLa PEG-Prom luciferase reporter, luminescence, overnight | 1.7% of 360,000 active;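 active = inhibition of at least 50% at 20 µM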
# Shn3 inh set2: reduces Shn3 3'UTR luciferase signal in osteoblasts; Clone20 osteoblast Shn3 3'UTR firefly luciferase, 24 h; inhibition, % at 12.5 µM; 0.52% of 360,000 active; AID 588674;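 active = mean inhibition of at least 75% with every replicate also reaching 75%; inconclusive = mean inhibition at least 75% but some replicate below; inactive = mean inhibition below 75%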;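 also: 0% = median of neutral control wells and 100% = pilot-screen positive control compound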
# PAX8 inh HTS: PAX8 transcriptional activity inhibition. RMG-I TPO-luciferase reporter, SteadyGlo, 24 h. 1.2% of 360,000 active. inhibition, % at 12.6 µM. AID 652154;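 active = mean replicate inhibition at least 60% with every replicate also reaching 60%; inconclusive = only one of the two criteria is met; inactive = mean below 60% and not all replicates reaching 60%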;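 also: luciferase light reporting Pax8 driven TPO promoter activity; plate controls were median of neutral control wells for no effect and mitoxantrone controls for full effect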
# MITF TRPM1 inh: inhibitors of MITF-driven TRPM1 promoter in melanoma cells. SK-MEL-5 TRPM1 promoter luciferase, 24 h. inhibition, % at 12.5 µM. 0.83% of 330,000 active;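 active = mean inhibition across replicates of 60% or more, whatever share of single replicates reaches that level; inconclusive = some that reach 60%, reason not given; inactive = mean inhibition across replicates below 60%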
# * = called active by the depositor; u = inconclusive; x = no result given. This is a sample that favours compounds with a hit; in the whole collection about 3% have one here.
SMILES,ABHD5 PLIN5 PPI,EWS-Fli block,Peg3 promoter,Shn3 inh set2,PAX8 inh HTS,MITF TRPM1 inh
C[C@H](CO)N1C[C@H](C)[C@H](CN(C)C(=O)NC2CCCCC2)OCCCC[C@H](C)Oc2ccc(NS(=O)(=O)c3ccc(Cl)cc3)cc2C1=O,x,7,x,x,36,x
Cc1ccc(N2C(=O)c3ccccc3C2=O)cc1,-3,1,-13,-3,1,-14
Cc1ccc2sc(N(CCCN(C)C)C(=O)CCS(=O)(=O)c3ccccc3)nc2c1C,17,x,108*,57,81*,33
CCOC(=O)c1cc2c(=O)n3ccccc3nc2n(Cc2ccco2)c1=NC(=O)c1cccnc1,22,x,13,-5,x,5
CCSc1nc2ccccc2n1CC(N)=O,-3,x,7,-1,x,1
CC(NCCN(C)C)C1CCC2C3CCc4cc(O)ccc4C3CCC12C (stereo not drawn),6,44,93*,10,15,86*
Oc1c(C(Nc2nccs2)c2ccc(C(F)(F)F)cc2)ccc2cccnc12 (stereo not drawn),-2,u,68*,78,85*,80*
O=[N+]([O-])c1ccc2[nH]cc(S(=O)(=O)N3CCN(c4cccc(Cl)c4)CC3)c2c1,-3,x,60*,42,20,0
CS(=O)(=O)c1nc(S(=O)(=O)c2ccc(Cl)cc2)c(N2CCOCC2)s1,-1,17,18,6,12,67*
Cc1noc(C)c1NC(=O)Nc1cccc2c1O[C@@H](CN(C)C(=O)Nc1cccc3ccccc13)[C@@H](C)CN([C@H](C)CO)C2=O,x,8,x,x,26,x
CCCN1C[C@@H](C)[C@H](OC)CN(C)C(=O)c2cc(NC(=O)C3CCOCC3)ccc2OC[C@@H]1C,x,-1,x,x,x,x
CCCC(=O)OCCNc1cc(SCc2ccco2)c2nonc2c1[N+](=O)[O-],14,x,-6,15,24,-1
Cc1nn(Cc2ccccc2)c(C)c1NC(=O)CSc1nc(C2CC2)nc2c1cnn2-c1ccccc1,-2,x,28,24,x,29
COc1ccc(S(=O)(=O)N(C)C[C@@H]2Oc3ccc(NC(=O)Nc4ccc(C(F)(F)F)cc4)cc3CC(=O)N([C@H](C)CO)C[C@@H]2C)cc1,x,44,x,x,78*,x
O=C(Cc1ccncc1)N1C[C@@H]2N[C@H](C1)C2c1ccc(-c2ccccc2)cc1 (stereo partly drawn),x,2,x,x,-4,x
C[C@@H]1CN([C@H](C)CO)C(=O)Cc2cc(NC(=O)CCC(F)(F)F)ccc2O[C@H]1CN(C)S(=O)(=O)c1cn(C)cn1,x,-8,x,x,-2,x
CCN(CC)S(=O)(=O)c1cc(NC(=O)CNc2cccc(S(=O)(=O)N3CCCC3)c2)ccc1C,-8,x,16,91*,x,34
COCCNc1nc(NCc2cccc(OC)c2)c2sc(-c3ccccc3)cc2n1,11,14,57*,48,1,x
Cc1cc(C)c(C)c(OC(=O)c2sc(Cl)nc2C)c1,13,x,90*,63,x,-5
O=C1NC(=S)N/C1=C/c1ccc2c(c1)OCO2,-1,21,72*,-6,10,59
Cc1ccc(NC(=O)CSc2nnc3c(n2)[nH]c2ccccc23)cc1,2,0,4,-1,-1,3
Cc1cc2c(cc1C)C(=O)C(Br)=C(N)C2=O,-12,-21,-134,-23,-1,62*
C[C@H]1CCCCO[C@H](CN(C)Cc2ccccc2)[C@@H](C)CN([C@@H](C)CO)C(=O)c2cc(NC(=O)Nc3ccc(C(F)(F)F)cc3)ccc2O1,x,41,x,x,120*,x
CO[C@H]1CN(C)C(=O)c2cc(NC(=O)C3CC3)ccc2OC[C@@H](C)N(CCc2ccccc2)C[C@@H]1C,x,5,x,x,9,x
Cc1cccc(C)c1Nc1nnc(SCC(=O)c2ccc(Br)s2)s1,3,75*,1,-6,-13,0
SMILES,ABHD5 PLIN5 PPI,EWS-Fli block,Peg3 promoter,Shn3 inh set2,PAX8 inh HTS,MITF TRPM1 inh
CNC(=O)c1[nH]nc2c1CCc1ccccc1-2,-1,-4,-46,13,-17,8
C[C@H]1CN([C@@H](C)CO)C(=O)c2cc(-c3cccc(C#N)c3)cnc2O[C@@H]1CN(C)C(=O)C1CC1,x,-13,x,x,x,x
CCOc1ccc(C(=O)NC(=S)Nc2cccc(S(=O)(=O)NC3=NCCC3)c2)cc1,1,59*,-43,7,10,2
C[C@@H]1CN([C@H](C)CO)S(=O)(=O)c2ccc(C#CC3CCCC3)cc2O[C@@H]1CN(C)C(=O)Nc1cc(F)ccc1F,x,44,x,x,70*,x
C#CCOCCOCCOCCNc1nc(N2CCN(C(=O)CCCCCCCCCCNC(=O)[C@@H](CCSC)n3cc(CCO)nn3)CC2)nc(N2CCN(C(=O)CCCCCCCCCCNC(=O)[C@H]([C@@H](C)CC)n3cc(CCCCN=C(N)N)nn3)CC2)n1,57*,x,-2,46,x,63*
COc1cc(/C=N/NC(=Nc2ccc(C)cc2)c2nc3ccccc3s2)ccc1O,-4,x,72*,52,x,69*
Oc1cccc(Nc2c3ccccc3nc3ccccc23)c1,7,26,76*,65,-25,35
COC(=O)c1cc(C(=O)N2CCN(c3cccc(Cl)c3)CC2)cc([N+](=O)[O-])c1,-3,51*,6,9,57,5
CO[C@H]1CN(C)C(=O)c2ccc(NC(=O)C3CC3)cc2OC[C@@H](C)N(C(=O)NC(C)C)C[C@H]1C,x,0,x,x,-5,x
CO[C@@H]1CN(C)C(=O)c2cc(NC(=O)c3ccccc3F)ccc2OC[C@@H](C)N(CC2CC2)C[C@@H]1C,x,7,x,x,79*,x
CCCCC[n+]1ccn(C2=C([O-])c3ccccc3C(=O)/C2=N\S(=O)(=O)c2ccc(Br)cc2)c1,2,4,15,-7,17,85*
CC(C)NC(=O)N(C)C[C@H]1Oc2cc(Br)ccc2S(=O)(=O)N([C@@H](C)CO)C[C@H]1C,x,-13,x,x,x,x
O=C1C=C(NCc2ccccc2)c2ccccc2C1=O,5,44,17,37,77*,104*
O=C(OCn1ncc(Cl)c(Cl)c1=O)c1ccc(C(F)(F)F)cc1,2,x,105*,95*,x,53
